Measurements as given in PubChem BioAssay (Tox21).
Where “and” joins values, the source holds several entries; their conditions need not be identical. Equal values may be shown once. Inconclusive results are not listed. Where a call stands in place of a potency, no number is given. Calls of active or inactive are those of the source. The call rests on the fitted dose curve; in most records, active means well fitted cell-killing curve with a large enough effect in the repeat runs; inconclusive means weak or mixed curves, or effect the other way; inactive means no such curve, though single readings can be large or run the other way.

Assay: qHTS assay to identify small molecule agonists of the vitamin D receptor (VDR) signaling pathway - cell viability counter screen (AID 743224); further: nearly all actives have a fitted effect of over 50% in size
Conditions: VDR-bla HEK293T viability, CellTiter-Glo luminescence, 16 h; series mostly up to 62.6 µM
Excerpt: U.S. Tox21 Program National Center for Advancing Translational Sciences [NCATS] NIH Chemical Genomics Center [NCGC] U.S. Environmental Protection Agency [EPA] National Institutes of Environmental Health Sciences [NIEHS] National Toxicology Program [NTP] U.S. Food and Drug Administration [FDA] Tox21 Assay Overview: The vitamin D receptor (VDR), a member of nuclear hormone receptor superfamily, plays a critical role in calcium homeostasis and bone metabolism. It is also involved in cell differentiation and growth, and thrombogenicity. […] The cytotoxicity of the Tox21 compound library against the VDR-bla cell line was tested in parallel by measuring the cell viability using CellTiter-Glo assay (Promega, Madison, WI) in the same wells.
Tox21 Assay Protocol Summary: VDR-bla cells were dispensed at 2,000 cells/6 uL/well into black wall/clear-bottom 1536-well plates using a Multidrop Combi (Thermo Fisher Scientific, Waltham, MA) dispenser. After the assay plates were incubated at a 37C and 5% CO2 for 4 h, 23 nL of compounds dissolved in DMSO, positive controls or DMSO only was transferred to the assay plate by a Pintool station (Kalypsys, San Diego, CA). The plates were incubated at 37C and 5% CO2 for 16 h. After 1 uL of LiveBLAzerTM B/G FRET substrate was added using a Bioraptr Flying Reagent Dispenser (FRD) workstation (Beckman Coulter, Indianapolis, IN, USA), the plates were incubated at room temperature for 2 h, and fluorescence intensity was measured by an Envision plate reader (PerkinElmer, Shelton, CT). For cell viability readout that measures cytotoxicity, 3 ul/well of CellTiter-Glo reagent was added into the assay plates using a FRD. After 30 min incubation at room temperature, the luminescence intensity in the plates was measured using a ViewLux (PerkinElmer) plate reader.
Potency means the concentration at half of the fitted maximal effect.

For `CC1=C2C[C@H]3[C@@H](CC=C4C[C@@H](O)CC[C@@]43C)[C@@H]2CC[C@]12O[C@@H]1C[C@H](C)CN[C@H]1[C@H]2C`, which Potency is on record?
Its Potency is “inactive”.

Which Potency does the source give for `CCOP(=O)(Sc1ccccc1)Sc1ccccc1` here?
The Potency was “inactive”.

Which Potency does the source give for `CCC[CH2][Sn]([CH2]CCC)([CH2]CCC)[O][Sn]([CH2]CCC)([CH2]CCC)[CH2]CCC` here?
Its Potency is 0.603 µM (active).

For `O.O.O.O.O.O.O=S(=O)([O-])[O-].[Ni+2]`, which Potency is on record?
Its Potency is “inactive”.

Which Potency does the source give for `[C-]1=CC=CC1.[Cl][Zr+2][Cl].c1cc[cH-]c1` here?
The Potency was “inactive”.

With `Clc1cc(Cl)c(-c2cc(Cl)c(Cl)cc2Cl)cc1Cl` as the compound, how does the Potency read?
The Potency was “inactive”.

Which Potency does the source give for `CC(Cc1ccc(OCC(=O)O)cc1)NCC(O)c1csc(C(F)(F)F)n1` (stereo not given) here?
The Potency was “inactive”.

For `OCC(Br)CBr` (stereo not given), which Potency is on record?
Its Potency is “inactive”.

With `S=C=Nc1ccccc1` as the compound, how does the Potency read?
The Potency was “inactive”.

Which activity change, negative = cytotoxicity does the source give for `Clc1c(Cl)c(Cl)c(Cl)c(Cl)c1Cl` here?
The activity change, negative = cytotoxicity was 2.99% [at 5.95 µM] (inactive).

Which Potency does the source give for `S=C=NCCc1ccccc1` here?
The Potency was “inactive”.

For `c1ccc2c(c1)cc1ccc3cccc4ccc2c1c34`, which Potency is on record?
Its Potency is “inactive”.

Which Potency does the source give for `CCCCC/C=C\C/C=C\C/C=C\C/C=C\CCCC(=O)NCC(=O)O` here?
The Potency was “inactive”.

Which Potency does the source give for `CC[C@H](C)[C@H]1O[C@]2(C=C[C@@H]1C)C[C@@H]1C[C@@H](C/C=C(\C)[C@@H](O[C@H]3C[C@H](OC)[C@@H](O[C@H]4C[C@H](OC)[C@@H](NC)[C@H](C)O4)[C@H](C)O3)[C@@H](C)/C=C/C=C3\CO[C@@H]4[C@H](O)C(C)=C[C@@H](C(=O)O1)[C@]34O)O2` here?
The Potency was 3.09 µM (active).

With `BrCCCBr` as the compound, how does the Potency read?
The Potency was “inactive”.

Which Potency does the source give for `CNC(=O)O/N=C(\C)C(C)S(C)(=O)=O` (stereo not given) here?
The Potency was “inactive”.

With `CCN1CCC2(CC1)COc1cc3c(cc12)N(C(=O)c1ccc(-c2ccc(-c4nnc(C)o4)cc2C)cc1)CC3` as the compound, how does the Potency read?
The Potency was 35.9 µM (active).

For `[O]=[Cr][O][Cr]=[O]`, which Potency is on record?
The Potency was “inactive”.

With `O=C1C(Cl)=C(Cl)C(=O)C(Cl)=C1Cl` as the compound, how does the Potency read?
The Potency was 12.3 µM (active) and 13.8 µM (active).

Which Potency does the source give for `CCNS(=O)(=O)C(F)(F)C(F)(F)C(F)(F)C(F)(F)C(F)(F)C(F)(F)C(F)(F)C(F)(F)F` here?
The Potency was “inactive”.

For `[O-][Cl+3]([O-])([O-])O`, which Potency is on record?
The Potency was “inactive”.

With `CCOC(=O)Cc1ccccc1` as the compound, how does the Potency read?
Its Potency is “inactive”.

With `O=C(CCCCl)c1ccc(F)cc1` as the compound, how does the Potency read?
Its Potency is “inactive”.

For `CNC(C)(C)Cc1ccccc1`, which Potency is on record?
Its Potency is “inactive”.

Which Potency does the source give for `CC#C[C@]1(O)CC[C@H]2[C@@H]3C[C@H](C)C4=CC(=O)CC[C@]4(C)[C@H]3CC[C@@]21C` here?
The Potency was “inactive”.

Which Potency does the source give for `Clc1ccc(C2(Cn3cncn3)OCCO2)c(Cl)c1` here?
The Potency was “inactive”.

Which Potency does the source give for `CCCN` here?
The Potency was “inactive”.

For `CC(=O)O.CC(=O)O.CC(=O)O.CC(=O)O.CC(=O)O.CC(=O)O.CC(=O)O.O.O.[Cr].[Cr].[Cr]`, which Potency is on record?
Its Potency is “inactive”.

For `O=c1c2ccccc2c(=O)c2c1cc(Cl)c1[nH]c3c([nH]c12)c(Cl)cc1c(=O)c2ccccc2c(=O)c13`, which Potency is on record?
The Potency was “inactive”.

Which Potency does the source give for `C=CCOC(=O)c1ccccc1N` here?
Its Potency is “inactive”.

For `CC(C)C(Nc1ccc(C(F)(F)F)cc1Cl)C(=O)OC(C#N)c1cccc(Oc2ccccc2)c1` (stereo not given), which Potency is on record?
Its Potency is “inactive”.

Which Potency does the source give for `O=C(Cl)c1ccccc1F` here?
The Potency was “inactive”.

Which Potency does the source give for `Cc1ccc(C)c2ccccc12` here?
The Potency was “inactive”.

With `CC(C)(C)c1ccc(OP(=O)(Oc2ccccc2)Oc2ccccc2)cc1` as the compound, how does the Potency read?
Its Potency is “inactive”.

For `CN1CCc2cc(Cl)c(O)cc2[C@H]2c3ccccc3CC[C@@H]21`, which Potency is on record?
The Potency was “inactive”.

Which Potency does the source give for `CN(C)CCc1c[nH]c2ccccc12` here?
Its Potency is “inactive”.

Which Potency does the source give for `Clc1ccc(C(c2ccc(Cl)cc2)C(Cl)Cl)cc1` here?
Its Potency is 49.8 µM (active) and 38.9 µM (active).

With `CC(C)C(Br)C(=O)NC(N)=O` (stereo not given) as the compound, how does the Potency read?
Its Potency is “inactive”.

With `N#Cc1c2ccccc2cc2ccccc12` as the compound, how does the Potency read?
Its Potency is “inactive”.

For `Nc1nc(N)nc(Cl)n1`, which Potency is on record?
Its Potency is “inactive”.
